# Data published in ChEMBL document CHEMBL3988442, “University of Dundee, Small-Polar-MMV Screening Library” (2021).
# About 13,000 (27%) of roughly 48,000 compounds showed an effect of 50% or more. The list shows a part of the results.
# Tested on: Wolbachia pipientis
# Assay: Anti-Wolbachia Cell-Based Screen
# Type: functional
# Design: scale not given: in the data most compounds retested in dose-response had high values
# Settings: 5 µM
row,SMILES,Percent Effect [%]
1,Cc1cc(Cc2ccccc2C)cc(C2CCCNC2)n1 (centres undefined),111.5
2,CCc1noc(C)c1C(=O)Nc1cnn(CC(=O)NC2CCCC2)c1,1.161
3,CCn1cnnc1C1CCCN(C(=O)COc2ccc(Cl)cc2)C1 (centres undefined),6.691
4,COc1ccc(C(=O)N2CCOCC(CO)C2)cc1N1CCOCC1 (centres undefined),2.678
5,C[C@@H]1CN(C(=O)C2(N3CCCCC3)Cc3ccccc3C2)C[C@H](C)O1,1.52
6,NC(=O)C1CN(C(=O)C2(c3ccc(F)cc3F)CCCC2)CCO1 (centres undefined),-8.523
7,CCOc1ncccc1NC(=O)NC1CCN(c2ncccn2)CC1,128.6
8,CN(C)C(=O)c1ccc(OC2CCOCC2)cc1,14.67
9,CC(NCCc1nccn1Cc1ccccc1)c1cccs1 (centres undefined),7.205
10,CCOc1ccc(CN(C)C(=O)c2nc(N3CCCC3)ncc2Cl)cc1,16.2
11,CN1CCC(NC(=O)NCCNc2ccccn2)CC1,10.59
12,COc1ccccc1COCC(O)CN(C)c1ccc(C)cc1C (centres undefined),-38.72
13,Cc1cccnc1CN(C)C(C(=O)O)c1ccc(-n2cccn2)cc1 (centres undefined),-2.38
14,CCc1ccccc1OC1CN(C(=O)c2ccnc(OC)c2)C1,-7.047
15,CCC(=O)N1CCCCC1c1nc(O)c2c(n1)CN(S(=O)(=O)CC)CC2 (centres undefined),126.4
16,CSCCc1c(-c2ccccc2)ncn1CCNc1cccnc1,-1.445
17,CCOc1cc(C(=O)N2CCCC(c3noc(C(C)C)n3)C2)ccn1 (centres undefined),127.2
18,CCc1nnc2n1CCN(CC(O)CN1CCC(C)CC1)C2 (centres undefined),-4.838
19,N#Cc1ccc(CNC(=O)NCCC(=O)NC2CCCC2)c(F)c1,1.823
20,CC(C)(C)C(=O)N1CCCC1c1nc(O)cc(-c2ccccn2)n1 (centres undefined),-2.189
21,Cc1ccc(C(=O)NCCCN2CCOCC2)c(Cl)c1,-7.154
22,CC(=O)N1CCCN(C(=O)NCc2cc[nH]n2)CC1,-2.345
23,COC[C@H]1CCC[C@]12CN(C(=O)NCc1ccccc1)CCO2,18.34
24,CCC(=O)NCCc1cc(N2CCN(C(C)=O)CC2)nc(C2CC2)n1,-11.66

row,SMILES,Percent Effect [%]
1,COc1ccc(-n2nc(C(C)C)nc2COC(C)C)cc1,-17.3
2,COc1ccc2c(ccn2CCC(=O)/N=c2\[nH]nc(C3CCCO3)s2)c1 (centres undefined),126.4
3,Cc1cccc(CNC(=O)CC2CCN(C(=O)C(C)C)CC2)n1,83.92
4,O=C(Nc1ccc(F)cc1)NC1(CCO)CCOCC1,-10.62
5,CC(C)S(=O)(=O)NCC1CCCN(C(=O)c2ccc(F)cc2)C1 (centres undefined),-11.51
6,CN(C)CC1COCCN1C(=O)C1(c2cccs2)CCCC1.O=CO (centres undefined),-9.313
7,Cn1ncc2c(NC3CCCN(C(=O)C4CC4)C3)nc(C(C)(C)C)nc21 (centres undefined),108.6
8,COC(C)(C)Cn1ccnc1-c1cccc(C(C)N(C)C)c1 (centres undefined),3.994
9,Cc1cc(N2CCCC(c3n[nH]c4ncccc34)C2)ncn1 (centres undefined),73.09
10,Cc1nc2c(c(N3CC=CC3)n1)CCN(Cc1ccoc1)CC2,2.971
11,COCC1CC2(CCN(C(=O)c3cccn3C)CC2)CN1C(C)C (centres undefined),-8.006
12,Cc1ccc(CN2CC[C@H]3CO[C@H](CN(C)C)[C@H]3C2)o1,-4.083
13,CN(Cc1ccncc1)C(=O)c1ccc(F)c(NS(C)(=O)=O)c1,4.431
14,O=C(Nc1ccc(-n2cccn2)cc1)N1C[C@H](O)[C@@H](N2CCOCC2)C1,1.189
15,Cc1nc2c(c(NCc3ccccc3)n1)CCN(C(=O)C1CCC1)CC2,-5.333
16,CC(=O)Nc1cccc(C(=O)Nc2cnc3n2CCCC3)c1,-12.98
17,O=C(c1ccccc1C(F)(F)F)N1C[C@@H](CN2CCOCC2)[C@@H](CO)C1,-0.09435
18,CS(=O)(=O)C1=C(O)C(=O)N(c2ccccc2)C1c1ccccc1 (centres undefined),110.5
19,CCc1nn(C)c(Cl)c1CN1CCN(c2ccc(C(N)=O)cn2)CC1,-7.307
20,Cc1nonc1NC(=O)CCn1cc(Br)ccc1=O,-2.489
21,O=C(NCC(O)c1cccc(F)c1)C1CCN(C(=O)C2CCC2)CC1 (centres undefined),-0.7968
22,Cc1ccc(C(=O)N2CC[C@H]3[C@@H]2CCC(=O)N3c2ccccc2)cn1.O=C(O)C(F)(F)F,-18.98
23,CC(C)n1c(C2CCCN(CC(=O)NC3CC3)C2)nc2ccccc21 (centres undefined),-1.015
24,Cc1nn(C)c(C)c1-c1cnc(CC2CCNC2)cn1 (centres undefined),90.84

row,SMILES,Percent Effect [%]
1,O=C(Cn1ccc2sccc2c1=O)NCc1ccc2c(c1)OCO2,0.2723
2,O=C(O)CCNC(=O)C1(c2cccc(Br)c2)CCOCC1,-13.76
3,Cn1ccnc1C(=O)N1CCC2(CCN2Cc2ccc(F)cc2)C1.O=C(O)C(F)(F)F (centres undefined),107.3
4,O=C(NCCC(=O)N1CCCC1)c1nn(-c2ccccc2F)cc1O,-1.899
5,Cn1c(=O)[nH]c(=O)n2c(CC(=O)NCc3ccccc3)cnc12,108.8
6,Cc1ccc(S(=O)(=O)Nc2cccnc2O)cc1C,0.1699
7,COc1ccccc1NC(=O)NCc1nnc(SC)n1C,134.3
8,COc1cc(C2(C(=O)NCC(=O)NC3CC3)CC2)ccc1C,9.021
9,CC(C)NC(=O)c1ccc2nnc(C3CCN(C(=O)NC(C)C)C3)n2c1 (centres undefined),5.911
10,Cc1n[nH]c(C)c1CN1CC[C@@H]2[C@@H](CCC(=O)N2CCc2c[nH]cn2)C1,-6.371
11,O=C(O)C1(n2ccc(-c3ccco3)n2)CCN(Cc2ccccn2)CC1,96.1
12,COc1ccc(NC(C)C(=O)N2CCN(c3ccccc3)CC2)cn1 (centres undefined),11.01
13,Cc1ccc(CNC(=O)c2nc3c(o2)CN(C(=O)c2cccnc2)C3)o1.O=C(O)C(F)(F)F,-4.272
14,O=C(Cc1ccc(-c2ccccc2)cc1)N1CCOCC(O)C1 (centres undefined),-43.76
15,COc1ccnc(N(C)Cc2ccccc2O)n1,-0.8473
16,Cc1cccnc1CNc1ccc(C(=O)N2CCc3ccccc32)cn1,0
17,COc1ccc(CNC(C)c2cn[nH]c2C)cc1 (centres undefined),2.524
18,Cc1nc(C2CCCN2C(=O)CN(C)Cc2ccccc2)no1 (centres undefined),10.99
19,O=S(=O)(Cc1ccccc1F)NCCCN1CCCCC1,-1.108
20,CS(=O)(=O)NC1CCCN(C(=O)NCc2ccoc2)C1 (centres undefined),92.13
21,COc1ccccc1OC1CN(C(=O)c2c(C)nc3ccc(C)cn23)C1,-16.35
22,Cc1cc(CCCC(=O)NC2CCN(C)C2=O)c(C)s1 (centres undefined),-2.482
23,Cc1ccc(C(=O)N2CCC(c3nccn3Cc3ccncc3)CC2)s1,-4.938
24,Cn1nc(CNC(=O)CC#N)c2c1CN(C(N)=O)CC2,9.409

row,SMILES,Percent Effect [%]
1,Cc1noc([C@]23COC[C@H]2CN(C(=O)C2CCOCC2)C3)n1,-8.72
2,NC(=O)c1cccc(CCNCc2cnc(C3CCC3)s2)c1,-3.682
3,Cc1nc(C)c(C(=O)Nc2cc(N3CCC(C)CC3)ncn2)s1,1.923
4,N#Cc1ccc(CCC(=O)N2CCCC(n3cncn3)C2)cc1 (centres undefined),122.1
5,CCN1CCOC(CNCc2cnc(C(C)(C)C)s2)C1 (centres undefined),96.59
6,Cc1nc(C)n(CC2CCCN2Cc2nc3ccccc3nc2C)n1 (centres undefined),-1.93
7,CS(=O)(=O)N1C[C@@H]2CC[C@H](C1)N(C(=O)CCn1cnc3ccccc31)C2,6.293
8,COc1cccc(COCC(O)CN2CC(n3cccn3)C2)c1 (centres undefined),-10.3
9,CN1CSC[C@H]1C(=O)N1CCN(Cc2cccc(F)c2)CC1,-1.728
10,COc1ccc(C(C)NC(=O)NCCNc2ccccn2)c(OC)c1 (centres undefined),23.68
11,Cc1nccn1C1CCCN(C(=O)COCC(F)(F)F)C1 (centres undefined),9.036
12,CC(=O)N1CCN(c2cc(C3CN(C)CCO3)nc(C)n2)CC1 (centres undefined),-11.29
13,CC(=O)NCCCNCc1ccc(Cl)c2cccnc12,-6.459
14,CCOCc1nn(CC2CC2)c2c1CN(Cc1cccs1)CC2.O=C(O)C(F)(F)F.O=C(O)C(F)(F)F,105
15,O=C(O)c1ccccc1-c1ccc(CN2CCCC(O)C2)cc1 (centres undefined),104.1
16,Cc1sc2c(C3CCNCC3)nc(Nc3cccc(F)c3)n2c1C.Cl,83.53
17,CC(C)(C)n1ncc(NCC(O)c2ccccc2C(F)(F)F)c(Cl)c1=O (centres undefined),100.7
18,Cc1nc(N2CCCC2)nc2c1CCN(C(=O)CC1CC1)CC2,43.96
19,CCC(CC)C(=O)NS(=O)(=O)CCc1ccccc1,-5.917
20,CNS(=O)(=O)c1ccc(C(=O)NC2CCc3nc(C)cn3C2)o1 (centres undefined),-2.01
21,Cc1cc(C)c(CNC(=O)N(C)Cc2nnc3n2CCC3)c(=O)[nH]1,2.2
22,COCC1(CNc2cc(C(C)C)nc(N)n2)CC1,12.37
